{"source": "PubChem BioAssay", "assay": "compounds altering in vitro BBB leakiness – cell-based, FITC-avidin fluorescence, HTS, primary screen (AID 1963498); also: test concentration not given here", "details": "brain endothelial barrier, actives lie on both sides", "note": "Unmarked numbers belong to inactive results. The source made the active and inactive calls. Rule as the data show it: active = fold change permeability below about 0.7 or above about 1.3; inactive = in between.", "data": [{"compound": "CC(C)C[C@H](NC(=O)[C@H]1O[C@@H]1C(=O)O)C(=O)NCCCCN=C(N)N", "values": [{"measurement": "fold change permeability", "result": "1.3 (active)"}]}, {"compound": "CO/N=C(\\C(=O)N[C@@H]1C(=O)N2C(C(=O)O)=C(COC(C)=O)CS[C@H]12)c1csc(N)n1", "note": "(stereo in doubt)", "values": [{"measurement": "fold change permeability", "result": 0.8}]}, {"compound": "COc1ccccc1CN[C@H]1CCCN[C@H]1c1ccccc1", "values": [{"measurement": "fold change permeability", "result": "0.7 (active)"}]}, {"compound": "NC(=O)C(c1ccccc1)(c1ccccc1)[C@@H]1CCN(CCc2ccc3c(c2)CCO3)C1", "values": [{"measurement": "fold change permeability", "result": 0.8}]}, {"compound": "COc1ccc2[nH]c([S@@](=O)Cc3ncc(C)c(OC)c3C)nc2c1", "values": [{"measurement": "fold change permeability", "result": 0.9}]}, {"compound": "Nc1c(C(=O)Nc2c(F)cc(F)cc2Br)sc2nc3c(cc12)CCC3", "values": [{"measurement": "fold change permeability", "result": 0.9}]}, {"compound": "COc1ccc(-c2cc(=O)c3c(O)c(OC)c(OC)cc3o2)cc1O", "values": [{"measurement": "fold change permeability", "result": "1.6 (active)"}]}, {"compound": "CC1=C(C(=O)Nc2ccc3[nH]ncc3c2)C(c2ccc(F)cc2)NC(=O)N1", "note": "(stereo not given)", "values": [{"measurement": "fold change permeability", "result": 1.2}]}, {"compound": "CC1CNc2c(cccc2S(=O)(=O)N[C@@H](CCCN=C(N)N)C(=O)N2CC[C@@H](C)C[C@@H]2C(=O)O)C1", "note": "(stereo not given in full)", "values": [{"measurement": "fold change permeability", "result": 0.9}]}, {"compound": "N[C@H](CCCP(=O)(O)O)C(=O)O", "values": [{"measurement": "fold change permeability", "result": "1.3 (active)"}]}]}
